# Test results from PubChem BioAssay (Tox21).
# “And” between values parts separate entries of the source, which are not always exact repeats. Equal entries are not always repeated. Inconclusive results are not listed. A call without a number means that no potency is given here. Some compounds were tested as several samples or in several runs, with calls that do not always agree. The source made the active and inactive calls. Unless noted, the call rests on the fitted dose curve; in most records, active means well fitted curve in the direction sought with a large enough effect in the repeat runs; inconclusive means weak or mixed curves; inactive means no such curve, though single readings can be large; an effect the other way counts as inactive or inconclusive.
# Assays:
# [1] = qHTS assay to identify small molecule antagonists of the vitamin D receptor (VDR) signaling pathway - cell viability counter screen (AID 743225); further: nearly all actives have a fitted effect of over 50% in size; further: potency means the concentration at half of the fitted maximal effect
# How it was run: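 Same-well multiplex: following 16 h treatment of HEK 293T cells carrying a UAS-driven beta-lactamase reporter with compound and agonist (3 nM final), and a 2 h FRET substrate step, CellTiter-Glo was added and luminescence read after 30 min.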
# [2] = qHTS assay to identify small molecule agonists of the NFkB signaling pathway - cell viability counter screen (AID 1159515; calls by dose curve; further: nearly all actives have a fitted effect of over 55% in size; further: potency means the concentration at half of the fitted maximal effect)
# How it was run: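 Counter screen run alongside the NFkB-bla agonist assay: ME-180 reporter cells exposed to compounds for 5 hr, then lysed with CellTiter-Glo in the same wells. Luminescence, read after 30 min, reflects viable cells.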
# [3] = qHTS assay to identify small molecule agonists of the endoplasmic reticulum stress response signaling pathway - cell viability counter screen (AID 1159517; calls by dose curve; further: nearly all actives have a fitted effect of over 50% in size; further: potency means the concentration at half of the fitted maximal effect)
# How it was run: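 Steps: seed 1,500 ESRE-bla HeLa cells per well; incubate overnight at 37 C, 5% CO2; add compounds in DMSO for 5 hr; run FRET substrate 2 hr RT; add CellTiter-Glo, wait 30 min, read luminescence.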
# [4] = qHTS assay to identify small molecule antagonists of the retinoid-related orphan receptor gamma (ROR-gamma) signaling pathway - cell viability counter screen (AID 1159520); further: nearly all actives have a fitted effect of over 50% in size; further: potency means the concentration at half of the fitted maximal effect
# How it was run: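 Tet-on ROR gamma CHO cells were given compounds for 2 hr, then doxycycline hyclate at 1 uM final, and incubated 16 hr at 37 C. Viability was measured as ATP content by CellTiter-Glo luminescence.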
# [5] = target: Nuclear receptor ROR-gamma (Homo sapiens) (UniProt P51449); assay: qHTS assay to identify small molecule antagonists of the retinoid-related orphan receptor gamma (ROR-gamma) signaling pathway (AID 1159521; further: nearly all actives have a fitted effect of over 50% in size; further: potency means the concentration at half of the fitted maximal effect)
# How it was run: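 Inducible-expression reporter assay: doxycycline (1 uM final) switched on RORγ in CHO cells bearing a ROR response element-luciferase construct, with test compounds present from 2 h beforehand. Decreased luminescence after 16 h defined antagonist activity.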
# [6] = qHTS assay to identify small molecule agonists of the AP-1 signaling pathway - cell viability counter screen (AID 1159525; calls by dose curve; further: nearly all actives have a fitted effect of over 55% in size; further: potency means the concentration at half of the fitted maximal effect)
# How it was run: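 Same-well cytotoxicity counter screen of the Tox21 10K library in ME-180 cells. The readout is ATP-dependent luminescence after 5 h compound treatment. Data are normalised to DMSO and tetra n-octyl ammonium bromide controls.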
# [7] = target: Retinoic acid receptor RXR-alpha (Homo sapiens) (UniProt P19793); assay: qHTS assay to identify small molecule agonists of the RXR signaling pathway (AID 1159527; calls by dose curve; further: nearly all actives have a fitted effect of over 35% in size)
# How it was run: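 Compounds in DMSO were added to RXR-alpha-UAS-bla HEK 293T cells kept in 2% charcoal-stripped serum, and incubated 16 hr at 37 C with 5% CO2. Reporter signal came from a 2 hr B/G FRET substrate step.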
# [8] = qHTS assay to identify small molecule agonists of the RXR signaling pathway - cell viability counter screen (AID 1159529); further: nearly all actives have a fitted effect of over 50% in size; further: potency means the concentration at half of the fitted maximal effect
# How it was run: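 Counter screen: CellTiter-Glo luminescence. Cells: RXR-alpha-UAS-bla HEK 293T. Medium: 2% charcoal-stripped FBS. Treatment: 16 h, 37 C. Reagent incubation: 30 min, RT.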
# [9] = qHTS assay to identify small molecule antagonists of the retinoid acid receptor (RAR) signaling pathway - cell viability counter screen (AID 1159551); further: nearly all actives have a fitted effect of over 35% in size; further: potency means the concentration at half of the fitted maximal effect
# How it was run: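 Measured by luminescent ATP detection, viability reflects C3RL4 cells treated 6 h at 37 C with test chemicals in the presence of 1 uM (final) retinol.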
# [10] = qHTS assay to identify small molecule antagonists of the retinoic acid receptor (RAR) signaling pathway (AID 1159552; further: nearly all actives have a fitted effect of over 50% in size; further: potency means the concentration at half of the fitted maximal effect)
# How it was run: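 Antagonism of retinol-induced RARE reporter activity was measured in C3RL4 cells. Exposure to compounds and 1 uM final retinol lasted 6 hr at 37 C, with luminescence as endpoint.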
# [11] = qHTS assay to identify small molecule agonists of the vitamin D receptor (VDR) signaling pathway - cell viability counter screen (AID 743224); further: nearly all actives have a fitted effect of over 50% in size; further: potency means the concentration at half of the fitted maximal effect
# How it was run: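 Counter screen for cytotoxicity: VDR-bla cells at 2,000 cells/well, 16 h compound exposure, then CellTiter-Glo luminescence after the beta-lactamase measurement.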
# [12] = qHTS assay to identify small molecule agonists of the endoplasmic reticulum stress response signaling pathway (AID 1159516; active means well fitted activation curve with a large enough effect in the signal ratio in the repeat runs, not every such curve was filed as active; the % refers to the signal ratio)
# How it was run: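 For this screen, HeLa cells stably carrying beta-lactamase under the ER stress response element received test compounds, positive controls or DMSO for 5 hr at 37 C; B/G FRET substrate was then added and dual-wavelength emission recorded.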
# [13] = qHTS assay to identify small molecule agonists of the AP-1 signaling pathway (AID 1159526; calls by dose curve)
# [14] = qHTS assay to identify small molecule agonists of the retinoic acid receptor (RAR) signaling pathway (AID 1159553)
# How it was run: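 6 hr compound exposure (DMSO vehicle) of overnight-plated C3RL4 RARE-luc cells at 37 C; luminescence quantified after 30 min RT with luciferase reagent.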
# Retinoic acid receptor RXR-alpha (Homo sapiens), sequence (P19793 whole entry, looked up): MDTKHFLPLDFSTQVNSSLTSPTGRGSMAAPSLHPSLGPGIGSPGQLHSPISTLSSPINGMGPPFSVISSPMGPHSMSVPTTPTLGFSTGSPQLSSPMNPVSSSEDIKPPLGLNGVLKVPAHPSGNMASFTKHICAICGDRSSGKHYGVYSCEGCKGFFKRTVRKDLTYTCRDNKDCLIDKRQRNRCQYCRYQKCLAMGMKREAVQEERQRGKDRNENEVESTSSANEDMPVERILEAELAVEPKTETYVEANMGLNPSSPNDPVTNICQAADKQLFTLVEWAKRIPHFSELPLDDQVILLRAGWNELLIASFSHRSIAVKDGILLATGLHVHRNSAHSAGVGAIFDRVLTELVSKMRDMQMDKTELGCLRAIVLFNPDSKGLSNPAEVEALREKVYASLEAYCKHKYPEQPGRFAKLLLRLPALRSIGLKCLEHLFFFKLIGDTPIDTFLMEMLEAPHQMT
Structure (SMILES),Potency [1],Potency [2],Potency [3],Potency [4],Potency [5],Potency [6],Potency [7],Potency [8],Potency [9],Potency [10],Potency [11],Potency [12],Potency [13],Potency [14]
O=C(N[C@H]1N=C(c2ccccc2F)c2cccc3c2N(CC3)C1=O)c1cc2ccccc2[nH]1,inactive,inactive,inactive,inactive,inactive,inactive,inactive,inactive,inactive,inactive,–,–,–,–
Oc1ccc(Cl)c(Cl)c1,inactive,inactive,–,–,17000 nM (active),–,inactive,inactive,inactive,–,inactive,inactive,inactive,–
CC(Cc1ccc(OCC(=O)O)cc1)NCC(O)c1csc(C(F)(F)F)n1 (configuration not stated),inactive,inactive,inactive,inactive,inactive,inactive,–,inactive,inactive,–,inactive,–,inactive,–
CO/N=C(\C(=O)OC)c1ccccc1CO/N=C(\C)c1cccc(C(F)(F)F)c1,–,inactive,–,–,770 nM (active),–,–,inactive,–,–,–,inactive,inactive,inactive
N#CSCc1ccccc1,inactive,inactive,–,–,–,–,inactive,inactive,inactive,48.8 µM (active),inactive,inactive,inactive,–
Cc1cnc2c(C(=O)O)c(Cl)ccc2c1,inactive,inactive,–,–,–,inactive,inactive,inactive,inactive,–,inactive,inactive,inactive,–
Brc1cccc(-c2ccccc2)c1,–,inactive,inactive,inactive,inactive,inactive,–,inactive,inactive,inactive,inactive,–,inactive,inactive
Oc1cc(Cl)c(Cl)c(Cl)c1Cl,–,inactive,inactive,53.2 µM (active),23800 nM (active),inactive,–,inactive,inactive,53.2 µM (active),24 µM (active),–,–,inactive
Nc1nc(N)c(N)c(N)n1,inactive,inactive,inactive,inactive,inactive,inactive,–,inactive,inactive,inactive,–,–,inactive,–
O=[N+]([O-])C(Br)Br,inactive,inactive,55 µM (active),21.7 µM (active),inactive,inactive,inactive,inactive,inactive,inactive,inactive,–,inactive,inactive
O=C(NC(=O)c1ccccc1Cl)Nc1ccc(OC(F)(F)F)cc1,inactive,inactive,inactive,inactive,inactive,inactive,inactive,inactive,inactive,inactive,inactive,–,inactive,inactive
Clc1ccc(C(c2ccc(Cl)cc2)C(Cl)Cl)cc1,–,49.8 µM (active),22.2 µM (active) and 54.9 µM (active),–,55.4 µM (active) and 54.5 µM (active),24.9 µM (active) and 34.7 µM (active),–,39.5 µM (active) and 38.9 µM (active),inactive,–,49.8 µM (active) and 38.9 µM (active),–,–,–
[F][Sn]([c]1ccccc1)([c]1ccccc1)[c]1ccccc1,692 nM (active),7.76 µM (active),5.49 µM (active),0.864 µM (active),273 nM (active),–,–,0.692 µM (active),17.2 µM (active),0.243 µM (active),0.49 µM (active),–,–,–
O=C1C(Cl)=C(Cl)C(=O)C(Cl)=C1Cl,17400 nM (active),38.9 µM (active),54.8 µM (active),15.3 µM (active),12.1 µM (active) and 30.6 µM (active),inactive,–,38.9 µM (active),60.9 µM (active) and inactive,54.3 µM (active) and 61.1 µM (active),12.3 µM (active) and 13.8 µM (active),–,–,–
CC(C)N(C(=O)CCl)c1ccccc1,inactive,inactive,inactive,27.3 µM (active) and 30.6 µM (active),–,inactive,–,24.5 µM (active),–,27.3 µM (active) and 30.6 µM (active),–,–,inactive,–
N#Cc1c2ccccc2cc2ccccc12,–,inactive,inactive,–,inactive,inactive,–,–,inactive,inactive,inactive,–,–,inactive
CC(C)C(Nc1ccc(C(F)(F)F)cc1Cl)C(=O)OC(C#N)c1cccc(Oc2ccccc2)c1 (configuration not stated),inactive,inactive,inactive,–,inactive,inactive,inactive,inactive,inactive,inactive,inactive,–,–,–
[Cl][Hg][c]1ccccc1,692 nM (active),3.89 µM (active),11 µM (active),1.09 µM (active),611 nM (active),1.38 µM (active),–,1.23 µM (active),17.2 µM (active),1.09 µM (active),–,–,–,–
CCN(CC)C(=S)S,inactive,13.8 µM (active),inactive,inactive,27.5 µM (active) and 9.63 µM (active) and 12.2 µM (active),–,–,19.4 µM (active),–,–,4.87 µM (active) and 6.92 µM (active),–,–,–
O=C1C[C@@H]2OCC=C3CN4CC[C@]56c7ccccc7N1[C@H]5[C@H]2[C@H]3C[C@H]46,inactive,inactive,inactive,–,inactive,inactive,–,inactive,inactive,–,–,–,inactive,–
CN(C)C(=S)SSC(=S)N(C)C,27.2 µM (active) and 24.5 µM (active),0.674 µM (active),inactive,33.9 µM (active) and 433 nM (active) and 422 nM (active),85.1 nM (active) and 344 nM (active) and 266 nM (active),5.49 µM (active) and 9.52 µM (active),–,272 nM (active) and 692 nM (active) and 268 nM (active),67.6 µM (active),214 nM (active) and 306 nM (active),85.9 nM (active) and 27.5 nM (active) and 188 nM (active),–,–,–
Cc1ccc2cc3c(ccc4ccccc43)c3c2c1CC3,inactive,inactive,inactive,–,inactive,inactive,inactive,inactive,inactive,inactive,inactive,–,inactive,–
